ROC1-CUL1 inh: inhibitors of human ROC1-CUL1 ubiquitin ligase activity | 140,000 tested, 0.6% active | inhibition, % at 10 µM | in vitro K48 di-Ub FRET, acceptor:donor ratio, 45 min; in the data active means inhibition above about 25%
Target sequence (P62877 whole entry, looked up): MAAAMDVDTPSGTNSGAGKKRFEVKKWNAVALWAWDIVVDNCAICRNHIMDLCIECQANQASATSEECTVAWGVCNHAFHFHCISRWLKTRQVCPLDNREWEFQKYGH
Target sequence (Q13616 whole entry, looked up): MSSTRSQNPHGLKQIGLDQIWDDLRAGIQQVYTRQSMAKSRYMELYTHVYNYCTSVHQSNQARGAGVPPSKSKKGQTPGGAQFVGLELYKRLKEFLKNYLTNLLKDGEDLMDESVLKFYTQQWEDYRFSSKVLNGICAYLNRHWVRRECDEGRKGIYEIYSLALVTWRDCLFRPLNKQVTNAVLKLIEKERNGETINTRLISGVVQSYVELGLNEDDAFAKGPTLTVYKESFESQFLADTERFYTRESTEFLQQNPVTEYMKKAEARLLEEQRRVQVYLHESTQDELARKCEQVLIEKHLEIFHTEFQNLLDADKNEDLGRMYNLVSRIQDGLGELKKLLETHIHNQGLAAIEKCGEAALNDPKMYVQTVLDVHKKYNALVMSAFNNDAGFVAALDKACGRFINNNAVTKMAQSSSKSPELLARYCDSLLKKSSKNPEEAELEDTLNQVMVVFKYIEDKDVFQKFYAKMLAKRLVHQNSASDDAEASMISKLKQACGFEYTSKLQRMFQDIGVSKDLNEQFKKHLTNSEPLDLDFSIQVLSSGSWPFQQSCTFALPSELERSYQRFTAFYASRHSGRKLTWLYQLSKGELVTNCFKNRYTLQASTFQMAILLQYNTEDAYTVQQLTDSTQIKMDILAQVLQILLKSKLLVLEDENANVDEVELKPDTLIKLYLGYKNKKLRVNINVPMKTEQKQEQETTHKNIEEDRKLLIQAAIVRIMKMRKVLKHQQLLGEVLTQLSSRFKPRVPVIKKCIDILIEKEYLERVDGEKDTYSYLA
* hit, by the source's call. The full list was thinned out, with hits kept by preference.

SMILES | ROC1-CUL1 inh
Cc1cccc(-n2c(C)c(C)n3c4c(=O)n(C)c(=O)n(C)c4nc23)c1 | 25.6*
COc1ccc(N2CCN(C(=O)c3ccoc3C)CC2)cc1 | 5.8
CC(CCCC(C)(C)O)Nc1nncc(-c2ccc(C(F)(F)F)cc2)n1 (configuration not stated) | 0.6
CCOC(=O)c1nn(-c2ccccc2C(=O)O)c(N)c1C(N)=S | 9.7
CCCC(C)NC(=O)c1ccccc1OCC (configuration not stated) | -3.5
COC(=O)C(NC(=O)c1ccc(C)cc1)(Nc1nc2ccccc2s1)C(F)(F)F (configuration not stated) | -10.7
S=c1[nH]nc(-c2ccccc2)n1/N=C/c1cc(Br)c(I)o1 | -6.3
CC1(C)COC2(NC1=O)c1ccccc1-c1ccccc12 | 9.8
CC(=O)N1CCN(S(=O)(=O)c2ccc(F)cc2)CC1 | -2.7
OC1c2ccccc2CSc2sccc21 (configuration not stated) | 49.2*
Cc1c(C)n2c3c(=O)n(C)c(=O)n(C)c3nc2n1-c1cccc(O)c1 | 1.3
O=C1NN(c2ccccc2)C(=O)/C1=C\c1cc(O)ccc1Br | 3.0
COc1ccc(NC(=O)CSc2ncc3c(n2)-c2cc(Cl)ccc2N(Cc2ccccc2F)S3(=O)=O)cc1 | 44.8*
Cc1c(CC(=O)NCc2ccon2)c2c(n1CC1CCCO1)CCCC2=O (configuration not stated) | -1.1
O=C(NCCC1=CCCCC1)c1cc(-c2ccco2)nc2ccccc12 | 41.7*
Cn1nccc1C(=O)NC(C)(C)CC(C)(C)C | 1.4
COc1ccc(NC(=O)c2cccc(NC(=O)CC(C)C)c2)cc1 | 13.3
OCCC1CN(Cc2ccccc2O)CCN1Cc1ccc(F)cc1 (configuration not stated) | 3.8
CCOC(=O)c1c(N)n(-c2cccc(C(F)(F)F)c2)c2nc3ccccc3nc12 | 1.4
COc1ccc(C2C(C(=O)OC(C)C)=C(C)N=C3SCC(=O)N32)cc1 (configuration not stated) | 2.4
O=C(c1cc[n+]([O-])cc1)N1CCC(C2CCN(Cc3cccc(F)c3F)CC2)C1 (configuration not stated) | 0.6
C=CC[C@@]1(C)C(=O)CC[C@@]23COC[C@@H]2CCC[C@@H]31 | -7.2
S=c1[nH]nc(-c2ccco2)n1-c1ccccc1 | 9.5
O=C1C=C2c3ccccc3-c3ccccc3N2C(=O)C1c1ccccc1 (configuration not stated) | 5.3
Cc1cc(/C=C2\SC(=Nc3ccccc3)NC2=O)c(C)n1-c1cc(C(=O)O)cc(C(=O)O)c1 | 69.4*
SMILES | ROC1-CUL1 inh
CCOC(=O)Nc1ccc(Br)cc1F | 3.4
COc1ccc(/C=C(/S)C(=O)O)cc1 | 89.3*
CCOc1ccc(NC(=O)N2CCCC2)cc1 | -4.6
O=C(Nc1ccc2oc(-c3cccnc3)nc2c1)c1ccc(-c2ccccc2)o1 | 3.9
CCc1noc(C)c1C(=O)Nc1cc(C)ccc1F | -6.7
CC1(C)CC(=O)C(C=Nc2cccc(NC(=O)c3ccccc3NC(=O)c3ccccc3)c2)C(=O)C1 | -3.0
COC1OC(OC)C2OC(=S)OC12 (configuration not stated) | 0.7
COc1ccc(Cc2nnc3sc(SC)nn3c2=O)cc1 | 7.0
Cc1cc(=O)oc2cc(OC(=O)c3ccc(=O)oc3)ccc12 | 8.4
CCCCCCCC1=NN2C(=N)/C(=C/c3ccccc3C)C(=O)N=C2S1 | 1.9
N#Cc1c(N)nc(SCC(=O)c2ccc(O)c(O)c2)c(C#N)c1-c1ccc(OCc2ccccc2)cc1 | -8.3
O=C(O)C1=NN(c2ccccc2)C(=O)/C1=C\c1ccc(Cl)cc1Cl | 40.3*
CC(C(=O)OCC(=O)c1ccc(-c2ccccc2)cc1)N1C(=O)c2c(Cl)c(Cl)c(Cl)c(Cl)c2C1=O (configuration not stated) | 3.8
Cc1csc(Nc2ccccn2)n1 | -1.1
Cc1ccc(-c2nnc(CN3CCN(c4ccc(F)cc4)CC3)o2)cc1 | 11.9
O=C(Nc1ccc2c(c1)C(=O)c1ccccc1C2=O)c1ccc(F)cc1 | -5.6
COc1ccc(/C=c2/sc3n(c2=O)C(c2cccc(F)c2)C2=C(N=3)c3ccccc3CC2)cc1OC (configuration not stated) | -1.4
Cc1ccccc1NCC(O)Cn1c2ccc(I)cc2c2cc(I)ccc21 (configuration not stated) | -3.3
O=C1NN(c2ccc(Br)cc2)C(=O)/C1=C\c1ccc(O)cc1 | 1.6
Cc1ccc(/C=C/C(=O)O)o1 | 34.9*
O=C(O)c1cccc(-n2cccc2/C=C2\SC(=O)N(Cc3ccccc3F)C2=O)c1 | 8.2
COc1ccc(/C=C2/SC(=S)N(CC(=O)Nc3ncc(Cc4ccccc4)s3)C2=O)cc1 | 5.0
CCOC(=O)c1ccccc1NS(=O)(=O)Cc1ccc(F)cc1 | 9.2
CC1CC(C)CN(S(=O)(=O)c2ccc(NC(=O)c3ccccc3Cl)cc2)C1 (configuration not stated) | 4.4
Cn1nccc1C(=O)C#Cc1ccccc1 | 61.9*
SMILES | ROC1-CUL1 inh
COc1ccc2c(c1)C=C1C(=CC(=Nc3ccc(Br)cc3)CC1(C)C)O2 | 54.4*
COc1ccc(OC)c(NC(=O)N2CCC(C(N)=O)(N3CCCCC3)CC2)c1 | -2.0
N#Cc1ccccc1CN1C(=O)S/C(=C/c2ccc(-c3ccc(Cl)c(C(=O)O)c3)o2)C1=O | 42.3*
CCOc1cc(/C=C2\C(=O)NN(c3ccc(C)c(C)c3)C2=O)ccc1O | 7.4
O=C(O)c1cc2c3c(c1)C1C=CCC1C(c1ccccc1Cl)N3CC1CC=CC21 (configuration not stated) | 100.7*
COC(=O)c1cc2c(-c3ccccc3)cc3ccccn3c-2c1C(=O)OC | 4.6
COc1cccc(/C=C2/C(=O)NN(c3ccc(C)cc3)C2=O)c1 | -1.6
O=C(O)c1cccc(N=C2C(=O)N(c3ccc(Cl)c(Cl)c3)C(=O)C2Cl)c1 (configuration not stated) | 1.8
COCCCN1C(=O)CC(CC(=O)N2CCC(c3ccccc3Cl)C2)(c2ccccc2OC)C1=O (configuration not stated) | 10.3
CC1=NN(c2ccc(C)cc2)C(=O)/C1=C\c1ccc(OC(C)C)cc1 | 6.9
CC1c2[nH]c3ccccc3c2CC2C(=O)N(c3ccc(F)c(Cl)c3)C(=S)N21 (configuration not stated) | 6.6
O=C(Nc1cc(Cl)ccc1Cl)c1ccc(N2C(=O)C3C4C=CC(C4)C3C2=O)cc1 (configuration not stated) | -2.7
O=Cc1ccc(/C=C2/SC(=S)N(c3ccccc3)C2=O)cc1 | 1.2
O=C1NN(c2ccc(Cl)c(Cl)c2)C(=O)/C1=C/c1ccc(Cl)cc1 | 78.0*
Cc1ccccc1/C=C/C(=O)C1C=C(Br)C=C(Br)C(=O)C1=O (configuration not stated) | 53.7*
Cc1ccccc1N1C(=O)C(=Cc2ccc(N(C)C)cc2)C(=O)N(c2ccccc2C)C1=O | -4.1
OCC1(Cc2ccccc2F)CCCN(Cc2cccc3ccccc23)C1 (configuration not stated) | 11.5
O=C(Nc1ccc2nc(SCC(=O)N3CCOCC3)sc2c1)c1cccc(F)c1 | 4.5
COc1ccc(/C=C2\SC(=S)N(C3CCCCC3)C2=O)cc1O | -5.0
Cc1cc(CN(C)C(=O)CC2(c3ccccc3)CC(=O)N(Cc3cccs3)C2=O)on1 (configuration not stated) | 1.6
Clc1ccc(Cl)c(/C=N\Nc2nccs2)c1Cl | -2.1
CCOc1ccc(N2C(=O)/C(=C/c3cc(C)n(C4CCCC4)c3C)C(=O)NC2=S)cc1 | -3.8
